Drawing on PubChem BioAssay (NCI), this text covers growth inhibition for 21 compounds.

About 79,000 compounds went through this panel and 15% of them were active in at least one assay; those are over-represented in the sample as a whole. A number with no mark means an inactive call. Activity calls are given as the source filed them. Cut-off read from the data, not from the text of the source: active = growth inhibition above about 70%; inactive = the rest.

A short description of assay [1]: NCI Yeast Anticancer Drug Screen. Data for the rad50 strain (AID 155).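 Note: 0% = growth of vehicle-only cultures of the same strain.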 The settings on record: S. cerevisiae rad50 strain growth inhibition; at 50.0 µM; active compounds read high. In short, it runs like this: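 Genetically altered yeast (DNA repair pathway); compound treatment; growth inhibition vs vehicle ctrl.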
Assay [2] is described as follows: NCI Yeast Anticancer Drug Screen. Data for the mec2-1 strain (AID 157). To be noted: S. cerevisiae mec2-1 strain, at 50.0 µM, active compounds read high. In outline:
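mec2-1 yeast strain, carrying an alteration in DNA damage repair or cell cycle control, was exposed to compounds; growth inhibition was measured relative to vehicle-treated controls.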

The nature of assay [3]: NCI Yeast Anticancer Drug Screen. Data for the sgs1 mgt1 strain (AID 161).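 Note: 0% = growth of cultures given vehicle only.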 The settings on record: S. cerevisiae sgs1 mgt1 strain, at 50.0 µM, active compounds read high. In short, it runs like this: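 Yeast cells carrying a defined DNA-repair defect were exposed to test compounds. Growth inhibition was measured relative to vehicle-treated controls.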
Assay [4] in a line: NCI Yeast Anticancer Drug Screen. Data for the cln2 rad14 strain (AID 165).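 Note: 0% = growth equal to vehicle treated cultures.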 The settings on record: S. cerevisiae cln2 rad14 strain, at 50.0 µM, active compounds read high. In short, it runs like this: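 Yeast carrying cln2 and rad14 alterations (cell cycle control and DNA damage repair) were exposed to compounds. Growth inhibition was measured against vehicle-treated controls.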
Assay [5] in a line: NCI Yeast Anticancer Drug Screen. Data for the bub3 strain (AID 167). The settings on record: S. cerevisiae bub3 mutant strain, at 50.0 µM, active compounds read high. In short, it runs like this:
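Yeast carrying a defined mutation is treated with each compound, and growth is compared with that of vehicle-exposed cells to give inhibition.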

Assay [6] in a line: NCI Yeast Anticancer Drug Screen. Data for the mlh1 rad18 strain (AID 175). The settings on record: S. cerevisiae mlh1 rad18 strain growth inhibition; at 50.0 µM; active compounds read high. In short, it runs like this:
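Growth inhibition of the yeast strain was measured after compound exposure and expressed relative to vehicle-treated controls. The strain carries defined defects in DNA damage repair.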

Consider `Cc1nc(N=C(N)N)nc2ccccc12`, for which the growth inhibition was 3.4% in assay [1]; -8.45% in assay [2]; 10.7% in assay [3]; 16.8% in assay [4]; 2.65% in assay [5]; 14.2% in assay [6].

Take `Ic1ccccn1`: the growth inhibition in assay [1] was 15.3%; in assay [2] it was -11.3%; in assay [3], -9.05%; in assay [4], -29.8%; in assay [5], -8.15%; in assay [6] it was -1.2%.

For the compound `O=C(Cc1cc2c(cc1[N+](=O)[O-])OCO2)c1c[nH]c2ccc(Br)cc12`, the growth inhibition in assay [1] is 6.45%; in assay [2] it was -3.9%; in assay [3], 19.6%; in assay [4], 18.5%; in assay [5], -2.2%; in assay [6] it was 7.55%.

Consider `O=C(O)CSCC(=O)c1ccccc1`, for which the growth inhibition in assay [1] was -2.1%; in assay [2] it was -16.4%; in assay [3] it was -43.2%; in assay [4] it was -29.1%; in assay [5], -53.4%; in assay [6], -16.6%.

Turning to `CCSc1nc(Cl)nc2c1cnn2C`, the growth inhibition in assay [1] was 7.95%; in assay [2], -2.15%; in assay [3], 8.05%; in assay [4], 4.1%; in assay [5] it was 24.9%; in assay [6], 5.4%.

With `Oc1cc(-c2ccc(Cl)cc2)cn2c1nc1ccccc12`, the growth inhibition was -13.3% in assay [1]; -23.8% in assay [2]; -38.5% in assay [3]; -24.1% in assay [4]; -5.75% in assay [5]; -50% in assay [6].

Take `COc1cccc2c1C(=O)c1c(OC)c(CBr)cc(OC)c1C2=O`: the growth inhibition is 37.6% in assay [1]; 9.55% in assay [2]; 15.9% in assay [3]; -36.6% in assay [4]; -7.85% in assay [5]; 15.5% in assay [6].

As to `CC1CN(C(=S)Nc2ccccc2)CCN1C(=S)Nc1ccccc1` (stereo unspecified), the growth inhibition in assay [1] is -9%; in assay [2], 8.7%; in assay [3], 6.3%; in assay [4] it was -42.9%; in assay [5], 0.5%; in assay [6], -7.6%.

Take `O=C(O)/C=C/c1c(Cl)cccc1Cl`: the growth inhibition is -14.6% in assay [1]; -8.05% in assay [2]; -11.9% in assay [3]; -37.2% in assay [4]; -18.1% in assay [5]; -5.8% in assay [6].

Take `O=C(Cc1cc[n+]([O-])cc1)C(=O)Nc1cc(Cl)c(Cl)cc1Cl`: the growth inhibition was -27.4% in assay [1]; -11.9% in assay [2]; -21.5% in assay [3]; -17.1% in assay [4]; -17.8% in assay [5]; -20.1% in assay [6].

Consider `Nc1nc(Cl)c2nc(Cl)n(C3OC(CO)C(O)C3O)c2n1` (stereo unspecified), for which the growth inhibition was -7.1% in assay [1]; 1.75% in assay [2]; -8.7% in assay [3]; -16% in assay [4]; 4.5% in assay [5]; -4.25% in assay [6].

Regarding `CC(=O)CC(=O)NCCCc1ccccc1`, the growth inhibition in assay [1] is -18.8%; in assay [2], -33.4%; in assay [3], -21.6%; in assay [4], 3.5%; in assay [5] it was -6.9%; in assay [6], -11.9%.

`O=C(N/N=C\C(F)(F)F)c1ccncc1`: the growth inhibition in assay [1] is 0.85%; in assay [2], -10.8%; in assay [3] it was 4.65%; in assay [4], -25%; in assay [5] it was 1.5%; in assay [6], 24.1%.

As to `O=[N+]([O-])c1ccc(N/N=C/c2ccccc2Cl)cc1`, the growth inhibition in assay [1] was 8%; in assay [2], 12.4%; in assay [3], 26.4%; in assay [4], -1.3%; in assay [5], 36.4%; in assay [6], 31.4%.

For the compound `COc1ccc2nc3cc([N+](=O)[O-])ccc3c(Nc3ccc(S(=O)(=O)NC(C)=O)cc3)c2c1`, the growth inhibition in assay [1] was 76.3% (active); in assay [2], 36.4%; in assay [3] it was 67.8%; in assay [4], 36%; in assay [5], 64.5%; in assay [6] it was 75.2% (active).

Regarding `CC(C)=CCNc1nc(Cl)nc2nc[nH]c12`, the growth inhibition was -28.1% in assay [1]; -8% in assay [2]; -59% in assay [3]; -14.5% in assay [4]; -19.4% in assay [5]; -67.7% in assay [6].

Turning to `O=C(C[n+]1ccccc1Cl)c1ccc(I)cc1`, the growth inhibition was 18.2% in assay [1]; 24.8% in assay [2]; 53% in assay [3]; 9.05% in assay [4]; 19.9% in assay [5]; 56.8% in assay [6].

For `O=C1c2ccccc2C(=O)N1CCOCCOCCN1C(=O)c2ccccc2C1=O`, the growth inhibition was -8.15% in assay [1]; -6% in assay [2]; -17% in assay [3]; -20.7% in assay [4]; -2.7% in assay [5]; 20.4% in assay [6].

Turning to `O=C(NCN1CCOCC1)Nc1ccc(Cl)cc1`, the growth inhibition in assay [1] was -13.4%; in assay [2] it was 8.5%; in assay [3], -4.8%; in assay [4], -22.3%; in assay [5] it was 8.75%; in assay [6] it was -3.25%.

As to `CCN(CC)c1cc2c3c(c1)CCCN3CCC2`, the growth inhibition is -20.9% in assay [1]; -27.9% in assay [2]; -3.85% in assay [3]; 2.55% in assay [4]; -8.1% in assay [5]; -0.65% in assay [6].

As to `CN(C)CCC(=O)c1cccc(O)c1`, the growth inhibition is -27.9% in assay [1]; -19% in assay [2]; -6.4% in assay [3]; -37.6% in assay [4]; -9.45% in assay [5]; -10.2% in assay [6].
